Laboratory results from PubChem BioAssay AID492948 (National Center for Advancing Translational Sciences (NCATS), 2010).
Records with an inconclusive call do not appear. Values without a mark were called inactive. Active and inactive are the calls of the source. The call rests on the fitted dose curve; in most records, active means well fitted activation curve with a large enough effect; inconclusive means small, poorly fitted or top-dose-only effect; inactive means no such curve, though single readings can be large or run the other way.
Potency means the concentration at half of the fitted maximal effect.

Assay: qHTS Assay for Agonists of the Relaxin Receptor RXFP1: V1B Hit Validation;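 further: counter-screen in HEK293 cells expressing V1B rather than RXFP1 for selectivity; nearly all actives have a fitted effect of over 65% in size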;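 on activation: cAMP accumulation with PDE4 inhibitor Ro 20-1724 present during compound exposure; 0% = buffer alone basal and 100% = 29 nM porcine relaxin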
Conditions: HEK293 V1B cells, cAMP TR-FRET, 30 min; series mostly up to 115 µM; activation: at the top concentration
Text: NIH Chemical Genomics Center [NCGC]
NIH Molecular Libraries Probe Production Centers Network [MLPCN]
Assay Submitter (PI): Alexander Agoulnik
The relaxin hormone is involved in the variety of biological functions in normal tissues and diseases. The role of relaxin is well-established in female reproduction and parturition, mammary gland and endometrial development, maintenance of myometrial quiescence during pregnancy. Relaxin signaling through its G protein-coupled receptor (GPCR) RXFP1 results in ECM remodeling through regulation of collagen deposition, cell invasiveness, proliferation and overall tissue homeostasis. […] Recombinant human relaxin (rhRlx) is currently being tested in clinical trials as a protective agent in congestive heart failure, in treating severe preeclampsia, and as an anti-fibrotic agent in systemic sclerosis.
Upon relaxin binding RXFP1 activation leads to the activation of adenylate cyclase (AC) via Gs. cAMP will activate PKA, which phosphorylates many signaling proteins. Thus, detection of cAMP increase is an easy and reliable indication of relaxin receptor activation. To screen for agonists of the relaxin receptor, a HEK293T cell line stably transfected with RXFP1 was used. RXFP1 activation was assayed by changes in cAMP levels as detected with a time-resolved fluorescence energy transfer (TR-FRET) cAMP detection kit.
This assay measures activation of a cell expressing […], another GPCR targeted by relaxin, to determine the selectivity of compounds for RXFP1.
NCGC Assay Protocol Summary:
This is a cell-based assay for cAMP second messenger response to screen for agonists of the RXFP2 receptor. The assay was conducted in the presence of a PDE4 inhibitor (Ro 20174). The cells were lysed and the cAMP levels were measured with a TR-FRET cAMP kit. Presence of cAMP in the cell lysate disrupts binding between the cryptate-labeled anti-cAMP and d2-labeled cAMP pair, leading to a decrease in the TR-FRET signal. Data were normalized to the controls for basal activity (buffer only) and 100% activity (29 nM porcine relaxin). The EC50 values were determined from concentration-response data modeled with the standard Hill equation
1536-well assay protocol for the HEK293 V1B cAMP assay:
(1) Add 3 ul HEK293 RXFP2 cell culture. 2000 cells/well in DMEM/F12, 10% FBS, 1x Pen/Strep (dispensed offline with MultiDrop Combi).
(3) Add 23 nl compounds in DMSO solution. Final concentration was 0.5 - 58 uM.
(4) Incubate 30 min at 37C, 5% CO2.
(5) Add 1 ul cAMP-d2 in lysis buffer (HTRF cAMP HiRange kit, CisBio).
(6) Add 1 ul anti-cAMP antibody-cryptate in lysis buffer (HTRF cAMP HiRange kit, CisBio).
(7) Incubate 30 min at room temperature.
(6) Detect the assay plate in a ViewLux plate reader (PerkinElmer) with Ex=320 nm, Em1=615 nm and Em2=665 nm.
Keywords: relaxin, RXFP1, RXFP2, G-protein coupled receptor, cAMP, agonist, high throughput screening, MLSMR, MLSCN, NIH Roadmap, qHTS and NCGC
With `O=C(Nc1ccccc1C(=O)O)c1ccc(NC(=O)C2CC2)cc1` the “activation” value was 2.23%. With `CCN(CC)S(=O)(=O)c1ccc2c(c1)nc(SCc1nc3ccsc3c(=O)[nH]1)n2CC` the Potency was 0.245 µM (active). With `O=C(Nc1cccc(C(F)(F)F)c1)c1ccccc1NC(=O)C1CCCCC1` the Potency was “inactive”. In the case of `CC(C)n1c(SCC(=O)N2CCN(C(=O)c3ccco3)CC2)nc2c1c(=O)n(C)c(=O)n2C`, the Potency is reported as 6.9 µM (active). With `NC(=S)c1cc2ccc(O)cc2oc1=O` the Potency was 4.35 µM (active). In the case of `CCC(=O)Nc1ccc(-n2nnnc2SCC(=O)NNC(=O)c2ccco2)cc1`, the “activation” value is reported as 1.43%. With `Cc1nn(CCCC(=O)NCc2ccc(F)cc2)c(=O)c2nccn12` the Potency was 38.9 µM (active). For `O=C(O)CCSc1ccc2ccccc2n1`, the Potency was 6.15 µM (active). In the case of `O=C(Nc1ccccc1C(=O)N1CCNCC1)c1ccco1`, the “activation” value is reported as -5.42% [at 127 µM]. In the case of `CCOC(=O)N1CCN(S(=O)(=O)c2c(C)nc3scc(C)n3c2=O)CC1`, the Potency is reported as 24.5 µM (active). With `CCN(CC)S(=O)(=O)c1cccc(N=Nc2c(O)c3ccccc3oc2=O)c1` the Potency was 27.5 µM (active). With `COc1ccc(/C=C2/SC(=O)N(CC(=O)Nc3cc(C)on3)C2=O)cc1OC` the “activation” value was -72.1%. With `CC(C)C(=O)Nc1ccc(Nc2ccccc2)cc1` the “activation” value was -2.7%. In the case of `Cc1ccnc(NS(=O)(=O)c2ccc(N3C(=O)c4ccccc4C3=O)cc2)n1`, the Potency is reported as 14.9 µM (active). For `CCn1c(SCC(=O)Nc2ccc(NC(C)=O)cc2)nc2c1c(=O)n(C)c(=O)n2C`, the Potency was 30.9 µM (active). With `COC(=O)c1sc(N2C(=O)C(O)=C(C(=O)c3ccc(C)o3)C2c2ccc(F)cc2)nc1C` (stereo not given) the Potency was 2.75 µM (active). In the case of `CCc1ccc2n(-c3ccc(OC)cc3)c([S-])c(C(=O)Nc3cc(C)cc(C)c3)[n+]2c1`, the Potency is reported as 30.8 µM (active). For `O=C(Nc1ccccc1C(=O)Nc1ccc(F)cc1)c1ccco1`, the “activation” value was 3.36% [at 127 µM]. In the case of `Cc1cc(NC(=O)c2ccccc2F)nc2c1c(=O)oc1ccccc12`, the Potency is reported as 21.8 µM (active). For `CCCn1c(SCC(=O)Nc2ccc(NC(C)=O)cc2)nc2c1c(=O)n(C)c(=O)n2C`, the Potency was 38.9 µM (active). With `CC(C)n1cnc2c(N(C)c3cccc(Cl)c3)nc(N(CCO)CCO)nc21` the “activation” value was -3.24%. With `COC(=O)[C@@H]1C[C@@]2(O)[C@H](O)[C@H](O)[C@H](O)C[C@H]2N1Cc1cc(F)ccc1F` the “activation” value was 3.86%. For `O=S(=O)(c1cccc(-c2cn3cccnc3n2)c1)N1CCOCC1`, the Potency was 19.5 µM (active). For `O=C(CCc1nnc2ccc(N3CCC4(CC3)OCCO4)nn12)NCc1ccc(F)cc1`, the Potency was 38.9 µM (active). With `COc1ccc(Cl)cc1-c1n[nH]c(=S)o1` the Potency was 4.35 µM (active). In the case of `Cc1cccc(NC(=O)c2ccccc2NC(=O)C2CCCCC2)c1C`, the “activation” value is reported as -3.76% [at 127 µM]. For `COc1ccc(C(=O)Nc2ccc(S(=O)(=O)Nc3onc(C)c3C)cc2)c(OC)c1`, the Potency was 14.9 µM (active). With `Cc1cccc(NC(=O)c2ccccc2NC(=O)c2ccco2)c1` the “activation” value was 5.32% [at 127 µM]. In the case of `Cc1ccc2[nH]c3c(=S)nc[nH]c3c2c1`, the Potency is reported as 6.15 µM (active). For `CCOc1ccc2cc(C#N)c(SCC(=O)NC(C)CC)nc2c1` (stereo not given), the Potency was 5.48 µM (active). For `COc1ccc(S(=O)(=O)N2CCOCC2)cc1NC(=O)CSc1ncnc2ccccc12`, the Potency was 13.8 µM (active). For `CC1(C)O[C@@H]2[C@H](O1)[C@@H](COS(=O)(=O)O)O[C@H]2n1cnc2c(N)ncnc21`, the Potency was 3.88 µM (active). With `S=c1nc[nH]c2c1[nH]c1ccccc12` the Potency was 6.9 µM (active). For `Nc1ncnc2c1ncn2[C@@H]1O[C@H](COS(=O)(=O)O)[C@@H](O)[C@H]1O`, the Potency was 6.9 µM (active). For `Cc1cccn2c(=O)c(/C=C3\SC(=S)NC3=O)c(NCCCN3CCOCC3)nc12`, the Potency was 4.35 µM (active). For `NS(=O)(=O)c1ccc(CCNC(=O)C2CCN(c3ncnc4c3nc3n4CCCCC3)CC2)cc1`, the Potency was 38.9 µM (active). With `Cc1cccc2cc(C#N)c(SCC(=O)NCc3cccs3)nc12` the Potency was 19.4 µM (active). For `Brc1ccc(-c2nn3c(-c4ccco4)nnc3s2)o1`, the Potency was 13.8 µM (active). For `Cc1ccc(CN(C)C(=O)c2ccc3c(c2)NC(=O)CS3)o1`, the “activation” value was -30.6%. With `CCNc1nc(NCC)nc(N(C)/N=C/c2ccco2)n1` the “activation” value was 2.96%.
